Data reported in PubChem BioAssay (NCATS).
Records with an inconclusive call do not appear. Where a call stands in place of a potency, no number is given. Active and inactive are the calls of the source. Calls come from the whole dose curve.

test: Cytotoxicity counterscreen for inhibitors of SARS-CoV-2 cell entry (AID 1645845); settings: cell viability (SARS-CoV-2 entry assay cells); series mostly up to 57.1 µM; note: nearly all actives have a fitted effect of over 50% in size
How it was run: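 HEK293-ACE2 cells (Expi293F stably expressing human ACE2) seeded overnight, then compound for 1 h plus 48 h at 37C. Viability as ATP content by luminescence; normalized to wells with cells and media-only wells.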
Potency is the fitted concentration of half-maximal effect.

For `CC(C)(C)c1cc(NC(=O)Nc2ccc(-c3cn4c(n3)sc3cc(OCCN5CCOCC5)ccc34)cc2)no1`, which Potency is on record?
The Potency was “inactive”.

With `CCCS(=O)(=O)Nc1ccc(F)c(C(=O)c2c[nH]c3ncc(Cl)cc23)c1F` as the molecule, how does the Potency read?
Its Potency is “inactive”.

Which Potency does the source give for `Clc1ccc(C(c2ccc(Cl)cc2)n2cc[n+](CC(OCc3ccc(Cl)cc3Cl)c3ccc(Cl)cc3Cl)c2)cc1` (configuration not stated) here?
Its Potency is 31.6 µM (active).

For `C=CC(=O)Nc1cc2c(Nc3ccc(F)c(Cl)c3)ncnc2cc1C#CC(C)(C)N1CCN(C)CC1`, which Potency is on record?
The Potency was 25.1 µM (active).

With `CCCCCCCC(=O)OCC(O)CO` (configuration not stated) as the molecule, how does the Potency read?
The Potency was “inactive”.

For `OCCC#Cc1nc(-c2ccc(F)cc2)c(-c2ccncc2)n1CCCc1ccccc1`, which Potency is on record?
Its Potency is “inactive”.

With `COc1ccccc1-c1cccc(-c2c(O)c3cc(C#N)c(Cl)cc3[nH]c2=O)c1` as the molecule, how does the Potency read?
The Potency was “inactive”.

With `O=C(Nc1cc(C(F)(F)F)cc(C(F)(F)F)c1)c1cc(Cl)ccc1O` as the molecule, how does the Potency read?
Its Potency is 1.58 µM (active).

With `Cc1cc(C(=O)NNCc2ccccc2)no1` as the molecule, how does the Potency read?
Its Potency is “inactive”.

With `Cc1ccc(NC(=O)c2cccc(C(C)(C)C#N)c2)cc1Nc1ccc2ncn(C)c(=O)c2c1` as the molecule, how does the Potency read?
Its Potency is “inactive”.

For `Cc1cccc(-c2[nH]c(C(C)(C)C)nc2-c2ccc3nccnc3c2)n1`, which Potency is on record?
The Potency was “inactive”.

With `COc1cc(N2CCC(N3CCN(C)CC3)CC2)ccc1Nc1ncc(Cl)c(Nc2ccccc2S(=O)(=O)C(C)C)n1` as the molecule, how does the Potency read?
The Potency was 31.6 µM (active).

For `Cc1cn(-c2cc(NC(=O)c3ccc(C)c(Nc4nccc(-c5cccnc5)n4)c3)cc(C(F)(F)F)c2)cn1`, which Potency is on record?
Its Potency is “inactive”.

For `N#C/C(=C1\SCC(c2ccccc2Cl)S1)n1ccnc1` (configuration not stated), which Potency is on record?
Its Potency is “inactive”.

For `NC(=O)c1c(OCc2c(F)cc(Br)cc2F)nsc1NC(=O)NCCCCN1CCCC1`, which Potency is on record?
The Potency was “inactive”.

Which Potency does the source give for `CCOC(CN1C(=O)[C@](CC(=O)Nc2ccc(C)cc2)(NC(=O)Nc2ccc(C)cc2)c2ccccc21)OCC` here?
Its Potency is “inactive”.

For `O=[N+]([O-])c1ccc([As](=O)(O)O)cc1`, which Potency is on record?
Its Potency is “inactive”.

Which Potency does the source give for `C[C@@H]1CN(CC(=O)Nc2ccc3c(c2)Cc2cccc(-c4cc(=O)cc(N5CCOCC5)o4)c2S3)C[C@H](C)O1` here?
Its Potency is 14.1 µM (active).

For `NC(=O)c1ccc(-c2nc(-c3ccc4c(c3)OCO4)c(-c3ccccn3)[nH]2)cc1`, which Potency is on record?
Its Potency is “inactive”.

For `O=C(O)CNC(=O)CNC(=O)CNC(=O)CSC(=O)c1ccccc1`, which Potency is on record?
Its Potency is “inactive”.

For `C=CCNC(N)=S`, which Potency is on record?
The Potency was “inactive”.

Which Potency does the source give for `COc1cc2c(cc1OC)CC(=O)N(CCCN(C)C[C@H]1Cc3cc(OC)c(OC)cc31)CC2` here?
The Potency was “inactive”.

For `O=C(O)CCc1ccc(NCc2cccc(Oc3ccccc3)c2)cc1`, which Potency is on record?
Its Potency is “inactive”.

For `COc1ccc2cc(CCC(C)=O)ccc2c1`, which Potency is on record?
The Potency was “inactive”.

With `COc1nc(-c2ccc3c(c2)OCO3)n(-c2ccc(NC(=O)CSc3ccccc3)cc2)n1` as the molecule, how does the Potency read?
Its Potency is “inactive”.

For `Oc1cccc(-c2nc(N3CCOCC3)c3oc4ncccc4c3n2)c1`, which Potency is on record?
The Potency was “inactive”.

With `O=C(Nc1cccnc1)N1CCC(Cc2cccc(Oc3ccc(C(F)(F)F)cn3)c2)CC1` as the molecule, how does the Potency read?
The Potency was 20 µM (active).

With `COc1ccc(CCN2CCN(CCCc3ccccc3)CC2)cc1OC` as the molecule, how does the Potency read?
Its Potency is “inactive”.

With `CCN(CC)CCCCNc1nc2cc(Cl)c(Cl)cc2nc1-c1ccc(-c2cccs2)s1` as the molecule, how does the Potency read?
The Potency was “inactive”.

For `COc1cc2ncn(-c3cc(OCc4ccccc4C(F)(F)F)c(C(N)=O)s3)c2cc1OC`, which Potency is on record?
The Potency was 2.51 µM (active).

For `COc1cc(Oc2ccnc3cc(OC)c(OC)cc23)ccc1NC(=O)NC(C)c1nccs1` (configuration not stated), which Potency is on record?
The Potency was “inactive”.

For `CC(C)(C)c1cc(C(=O)O)c(NC(=O)Nc2ccc3[nH]ncc3c2)s1`, which Potency is on record?
The Potency was “inactive”.

Which Potency does the source give for `Nc1nc(-c2nn(Cc3ccccc3F)c3ncccc23)nc(N)c1N1CCOCC1` here?
The Potency was “inactive”.

With `CCN1CCN(c2cc3c(cc2F)c(=O)c(C(=O)O)cn3C2CC2)CC1` as the molecule, how does the Potency read?
Its Potency is “inactive”.

With `C1Cc2[nH]nc(-c3nn[nH]n3)c2C1` as the molecule, how does the Potency read?
The Potency was “inactive”.

For `COc1cccc2cc(-c3nc(C4CCC(C(=O)O)CC4)n4ncnc(N)c34)[nH]c12` (configuration not stated), which Potency is on record?
Its Potency is “inactive”.

For `CN(C)C1CCN(C(=O)c2ccc(NC(=O)Nc3nc(N4CCOCC4)nc(N4CCOCC4)n3)cc2)CC1`, which Potency is on record?
Its Potency is 6.31 µM (active).
